Screening results from PubChem.
Rows were chosen to be rich in hits. Some 20% of all compounds tested hit in one or more screens of this group.
Shiga inhibitor = inhibitors of Shiga toxin in Vero cells; Vero cells, Shiga toxin protein synthesis inhibition reporter; inhibition, % at 38.7 µM; 290,000 compounds, 9.2% hits; AID 2315; in the data active = inhibition mostly above about 28%, no sharp cut-off; inactive = mostly below about 43%
Pf growth 96h = inhibits malaria parasite growth, 96 h. P. falciparum luciferase reporter growth, 96 h. Potency, µM (top dose mostly 28.7 µM), actives largely listed as inhibitors. 320,000 compounds, 6.9% hits
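Cell-based qHTS: luciferase-tagged P. falciparum in erythrocytes (2% hematocrit, 0.05% parasitemia final) incubated with compounds for 96 hours, 37 C, 5% CO2; luciferase detection reagent then added and luminescence measured.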
CHX counter = affects cycloheximide protein synthesis inhibition readout, counter-screen; cell reporter, cycloheximide protein synthesis inhibition counterscreen; max response, %; 300,000 compounds, 12% hits; in the data active = max response mostly above about 13%, no sharp cut-off; inactive = mostly below about 14%; note: read at 38.3 µM for the half of the compounds with a filed dose
Pf growth 48h = inhibits P. falciparum growth in the first generation, 48 h; P. falciparum luciferase growth in erythrocytes, 48 h; Potency, µM (doses to about 28.7 µM), most hits filed as inhibitors; 310,000 compounds, 5.9% hits
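Luciferase-expressing P. falciparum in infected erythrocytes (2% hematocrit, 0.1% parasitemia final) in RPMI 1640/0.5% Albumax were exposed to compound for 48 hours at 37 C, 5% CO2; growth read as luminescence.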
HCMV antiviral = human cytomegalovirus inhibition; HFF cells, HCMV-luciferase reporter, 72 h; hits give low values; activity change, negative = inhibition, % at 57.5 µM; 410,000 compounds, 4.5% hits; AID 1259415; in the data active = activity change below about -60%; inconclusive = no clear call, values can overlap the other calls; inactive = above about -39%
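After 16 h attachment at 37C, HFF cells received test compound and HCMV-luciferase (1 PFU/cell); reporter luminescence read 72 h later, data normalized against buffer-only and known inhibitor Salinomycin.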
Of the large screens only hits and unclear results are named; the others gave an inactive call. Unless noted, calls come from the whole dose curve; as a rule, active = well fitted inhibition curve with a large enough effect; inconclusive = small, poorly fitted or top-dose-only effect, or another doubt; inactive = no such curve, though single readings can be large or run the other way.

COc1ccccc1-n1c(SCC(=O)Nc2ccccc2C)nc(O)cc1=O	Pf growth 48h 2.62µM
CCS(=O)(=O)c1ccc(C=NNc2nc3ccccc3o2)cc1	none (no result: Shiga inhibitor, Pf growth 96h, CHX counter, Pf growth 48h)
CCOc1cc(/C=C2\SC(=Nc3ccc(F)cc3)N(c3ccc(F)cc3)C2=O)ccc1OCC(=O)O	Pf growth 96h inconclusive, Pf growth 48h inconclusive (no result: HCMV antiviral)
O=C(NNC(=S)NC(=O)c1ccc(Br)cc1)c1cccc([N+](=O)[O-])c1	HCMV antiviral -105 (no result: Pf growth 48h)
CCCCCCCCNc1ncnc2ccccc12	Pf growth 96h 5.22µM (no result: Pf growth 48h, HCMV antiviral)
CNC(=S)NCCc1ccc(OC)c(OC)c1	none
CCCn1nnc(NC(=O)c2ccc3ccccc3c2)n1	Shiga inhibitor 143, CHX counter 44
O=C(CN1CCN(c2ccc(O)cc2)CC1)Nc1cc([N+](=O)[O-])ccc1Cl	Pf growth 96h inconclusive, HCMV antiviral -69
C=CCOC(=O)Cn1cnc2c(sc3nc(C)cc(C)c32)c1=O	Shiga inhibitor 72, CHX counter 46, Pf growth 48h inconclusive, HCMV antiviral inconclusive
CC(C)[C@@H](CSc1ccccc1)N1CCN(Cc2ccccc2)CCC1=O	Pf growth 48h 15µM
COc1ccc(N2CCN(C(=O)COc3ccc4ccccc4c3)CC2)cc1	Pf growth 96h 9.3µM
CCc1ccc(N2C(=O)N(CC(=O)C(C)(C)C)c3ccccc3S2(=O)=O)cc1	none (no result: Shiga inhibitor, Pf growth 96h, CHX counter, Pf growth 48h)
CCOc1ccc(CN2CCN(Cc3nc(C(C)C)cs3)CC2CCO)cc1 (stereo not given)	Pf growth 96h inconclusive, Pf growth 48h inconclusive
CCOc1ccc(CCNC(=O)C(CC(C)C)N2Cc3ccccc3C2=O)cc1OCC (stereo not given)	none (no result: Shiga inhibitor, Pf growth 96h, CHX counter, Pf growth 48h)
CC(CN1CCCCC1)OC(=O)/C=C/c1ccccc1 (stereo not given)	Pf growth 96h inconclusive
O=C(N/N=C/c1ccncc1)NC1CCCCC1	none
O/N=C/c1ccn(-c2ccc(Br)cc2)c1	Shiga inhibitor 69, CHX counter 40
O=[N+]([O-])c1ccc(NC(=S)NCCc2ccc(F)cc2)cc1	Pf growth 96h 5.2µM, Pf growth 48h 10µM, HCMV antiviral -98
COc1cc2[nH]c(=O)n(CCC(=O)N3CCc4ccccc4C3)c(=O)c2cc1OC	none (no result: Pf growth 48h)
CC(=O)c1ccc(NC(=S)NC(=O)Cc2ccc(Cl)cc2)cc1	none
CCc1c(C)sc(NC(=O)OC)c1C(=O)N1CCCCC1	none
CCN(CC)CCN(C(=O)C1CCCCC1)c1nc2cc3c(cc2s1)OCO3	Pf growth 48h inconclusive
CC(C)C[C@@H](CN)NC(=O)c1nc[nH]c1C(=O)N[C@@H](CC(C)C)C(=O)CNC[C@H](C)NC(=O)c1nc[nH]c1C(=O)N[C@@H](CC(=O)O)C(=O)O	none (no result: Shiga inhibitor, Pf growth 96h, CHX counter, Pf growth 48h)
COC(=O)c1c(C)oc2ccc(N(C(=O)c3ccncc3)S(=O)(=O)c3ccc(Br)cc3)cc12	none (no result: Shiga inhibitor, Pf growth 96h, CHX counter, Pf growth 48h)
O=C(CN1C(=O)COc2ccccc21)NCCN1CCOCC1	HCMV antiviral -75
Cc1ccc(S(=O)(=O)N2CCC(C(=O)Nc3ccccc3N3CCCC3)CC2)cc1	Pf growth 48h inconclusive (no result: Shiga inhibitor, CHX counter)
Cc1oc(-c2cccc(F)c2)nc1CN(Cc1ccccc1)C[C@@H]1CCC(=O)N1	Pf growth 96h 8.28µM, Pf growth 48h inconclusive
Cc1noc(C)c1CSc1nnnn1-c1ccc(Cl)cc1	Pf growth 96h inconclusive, Pf growth 48h inconclusive
CCOc1ccc2nc(NC(=O)CSCC(=O)Nc3cc(C)on3)sc2c1	none (no result: Shiga inhibitor, CHX counter)
CC1(C)CC(=O)C(C(=O)Cc2ccccc2[N+](=O)[O-])C(=O)C1	none
COc1cccc(C2=Nn3c(nnc3-c3ccccc3O)SC2)c1	Pf growth 48h 13µM
COc1cc(C2c3c(-c4ccccc4)n[nH]c3C(=O)N2c2ccccc2)ccc1O (stereo not given)	Pf growth 48h inconclusive
CCSc1cc(N2CC(C)OC(C)C2)nc(-c2ccccc2Cl)n1 (stereo not given)	Pf growth 48h 2.08µM (no result: Pf growth 96h)
CCC(=O)O[C@]1(C(=O)CCl)[C@@H](C)C[C@H]2[C@@H]3CCC4=CC(=O)C=C[C@]4(C)[C@@]3(F)[C@@H](O)C[C@@]21C	Pf growth 96h 4.1µM, Pf growth 48h 4.7µM
CCN(CC)CCCNc1cc(C)c(C#N)c2nc3ccccc3n12	none (no result: Shiga inhibitor, Pf growth 96h, CHX counter, Pf growth 48h)
CC1CCCN(CCCNC(=O)c2ccc3c(c2)N(Cc2ccc(Cl)cc2)C(=O)c2ccccc2S3(=O)=O)C1 (stereo not given)	HCMV antiviral -100 (no result: Shiga inhibitor, Pf growth 96h, CHX counter, Pf growth 48h)
O=c1cc(-c2ccccc2)nc(SCCOc2ccccc2Cl)[nH]1	Pf growth 96h 7.4µM
